The results in this text go back to the supplement of paper PMC7184167.

Where a name gives a salt, the structure may show the parent alone.

The test system of the assay is replication-induced senescent mouse newborn dermal fibroblasts (NBF). The assay can be described thus: relative cell viability of senescent cells (fraction); higher = less killing of senescent cells. As to conditions: 1 µM; 3 days. The procedure: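 Replication-induced senescent newborn mouse skin fibroblasts (NBFs) in 24-well plates were treated with a Selleck FDA-approved drug library at 1 µM for 3 days.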
For `CO[C@H]1/C=C/O[C@@]2(C)Oc3c(C)c(O)c4c(O)c(c(/C=N/N5CCN(C6CCCC6)CC5)c(O)c4c3C2=O)NC(=O)/C(C)=C\C=C\[C@H](C)[C@H](O)[C@@H](C)[C@@H](O)[C@@H](C)[C@H](OC(C)=O)[C@@H]1C` [Rifapentine], the relative cell viability was 0.659.

The molecule `CCCNC(C)C(=O)Nc1ccccc1C` (stereo not given) [Prilocaine] had a relative cell viability of 0.827.

`CCCSc1ccc2[nH]c(NC(=O)OC)nc2c1` [Albendazole] returned a relative cell viability of 1.08.

In the case of `O=c1[nH]c(=O)n([C@H]2C[C@H](O)[C@@H](CO)O2)cc1C(F)(F)F` [Trifluridine], the relative cell viability amounted to 0.971.

`COc1cccc2c1C(=O)c1c(O)c3c(c(O)c1C2=O)CC(O)(C(=O)CO)CC3OC1CC(N)C(O)C(C)O1` (stereo not given) [Doxorubicin (Adriamycin) HCl] gave a relative cell viability of 0.957.

`Cc1nc2n(c(=O)c1CCN1CCC(c3noc4cc(F)ccc34)CC1)CCCC2` [Risperidone] showed a relative cell viability of 0.76.

With `NS(=O)(=O)c1cc2c(cc1Cl)N=CNS2(=O)=O` [Chlorothiazide], the relative cell viability worked out at 0.952.

For `COc1ccc(-c2nc3cc(C4=NNC(=O)CC4C)ccc3[nH]2)cc1` (stereo not given) [Pimobendan], the relative cell viability worked out at 0.639.

`C[C@@H](c1ncncc1F)[C@](O)(Cn1cncn1)c1ccc(F)cc1F` [Voriconazole] gave a relative cell viability of 0.928.

In the case of `O=S(=O)(c1cccc2cnccc12)N1CCCNCC1` [Fasudil (HA-1077) HCl], the relative cell viability was 1.14.

Consider `Nc1nc2c(ncn2COC(CO)CO)c(=O)[nH]1` [Ganciclovir], for which the relative cell viability is 0.995.

Consider `CC(C)(C)C(=O)OCOP(=O)(COCCn1cnc2c(N)ncnc21)OCOC(=O)C(C)(C)C` [Adefovir Dipivoxil], for which the relative cell viability worked out at 0.924.

`CC1(C)CCC(c2ccc(Cl)cc2)=C(CN2CCN(c3ccc(C(=O)NS(=O)(=O)c4ccc(N[C@H](CCN5CCOCC5)CSc5ccccc5)c(S(=O)(=O)C(F)(F)F)c4)cc3)CC2)C1` [Navitoclax (ABT-263)] registered a relative cell viability of 1.04.

Regarding `CN(C)CC/C=C1/c2ccccc2Sc2ccc(Cl)cc21` [Chlorprothixene], the relative cell viability worked out at 1.1.

In turn, `Nc1ccn([C@@H]2CS[C@H](CO)O2)c(=O)n1` [Lamivudine] registered a relative cell viability of 0.759.

Regarding `COc1cc(Nc2c(C#N)cnc3cc(OCCCN4CCN(C)CC4)c(OC)cc23)c(Cl)cc1Cl` [Bosutinib (SKI-606)], the relative cell viability stood at 0.0801.

As for `CC(C)[N+]1(C)[C@@H]2CC[C@H]1C[C@@H](OC(=O)C(CO)c1ccccc1)C2` (stereo not given in full) [Ipratropium Bromide], the relative cell viability was found to be 0.902.

`COc1cc2nccc(Oc3ccc(NC(=O)Nc4cc(C)on4)c(Cl)c3)c2cc1OC` [Tivozanib (AV-951)] returned a relative cell viability of 1.04.

`CC(=O)O[C@H]1C(=O)[C@@]2(C)[C@H]([C@H](OC(=O)c3ccccc3)[C@]3(O)C[C@H](OC(=O)[C@H](O)[C@@H](NC(=O)c4ccccc4)c4ccccc4)C(C)=C1C3(C)C)[C@]1(OC(C)=O)CO[C@@H]1C[C@@H]2O` [Paclitaxel] had a relative cell viability of 0.398.

Take `C[C@@H]1[C@H](O)[C@@H](C)/C=C/C=C/C=C/C=C/C=C/C=C/C=C/[C@H](O[C@@H]2O[C@H](C)[C@@H](O)[C@H](N)[C@@H]2O)C[C@@H]2O[C@](O)(C[C@@H](O)C[C@@H](O)[C@H](O)CC[C@@H](O)C[C@@H](O)CC(=O)O[C@H]1C)C[C@H](O)[C@H]2C(=O)O` [Amphotericin B]: the relative cell viability worked out at 0.766.

Molecule `CNC(=C[N+](=O)[O-])NCCSCc1csc(CN(C)C)n1` [Nizatidine] yielded a relative cell viability of 0.956.

In turn, `CC1(C)O[C@@H]2C[C@H]3[C@@H]4CCC5=CC(=O)C=C[C@]5(C)[C@@]4(F)[C@@H](O)C[C@]3(C)[C@]2(C(=O)CO)O1` [Triamcinolone Acetonide] yielded a relative cell viability of 1.02.

Take `CC(C)c1cc(C(=O)N2Cc3ccc(CN4CCN(C)CC4)cc3C2)c(O)cc1O`: the relative cell viability came to 0.0951.

`Cc1cc(Nc2cc(N3CCN(C)CC3)nc(Sc3ccc(NC(=O)C4CC4)cc3)n2)n[nH]1` [Tozasertib (VX-680, MK-0457)] came in with a relative cell viability of 0.364.

In turn, `C#Cc1cccc(Nc2ncnc3cc(OCCOC)c(OCCOC)cc23)c1` [Erlotinib HCl (OSI-744)] displayed a relative cell viability of 0.672.

`CCCc1cc(C(N)=S)ccn1` [Protionamide] registered a relative cell viability of 1.02.

Regarding `CC[C@H]1OC(=O)[C@H](C)[C@@H](O[C@H]2C[C@@](C)(OC)[C@@H](O)[C@H](C)O2)[C@H](C)[C@@H](O[C@@H]2O[C@H](C)C[C@H](N(C)C)[C@H]2O)[C@](C)(O)C[C@@H](C)CN(C)[C@H](C)[C@@H](O)[C@]1(C)O` [Azithromycin], the relative cell viability turned out to be 0.879.

On to `CS(=O)(=O)OCCCCOS(C)(=O)=O` [Busulfan], for which the relative cell viability worked out at 1.03.

`c1ccc(-c2ccc(C(c3ccccc3)n3ccnc3)cc2)cc1` (stereo not given) [Bifonazole] came in with a relative cell viability of 0.877.

The molecule `Cc1ccc(C)c(OCCCC(C)(C)C(=O)O)c1` [Gemfibrozil] returned a relative cell viability of 1.02.

Consider `COc1cc2/c(=N/c3ccc(Br)cc3F)nc[nH]c2cc1OCC1CCN(C)CC1` [Vandetanib (ZD6474)], for which the relative cell viability is 0.464.

With `CCCCCOC(=O)Nc1nc(=O)n([C@@H]2O[C@H](C)[C@@H](O)[C@H]2O)cc1F` [Capecitabine], the relative cell viability was 0.891.

Regarding `Clc1ccccc1C(c1ccccc1)(c1ccccc1)n1ccnc1` [Clotrimazole], the relative cell viability amounted to 1.01.

Regarding `CNC(=C[N+](=O)[O-])NCCSCc1ccc(CN(C)C)o1` [Ranitidine Hydrochloride], the relative cell viability was 1.1.

`Cc1cn([C@@H]2C[C@@H](O)[C@H](CO)O2)c(=O)[nH]c1=O` [Telbivudine] yielded a relative cell viability of 1.

`CCC(=O)OCC(=O)[C@@]1(OC(=O)CC)[C@@H](C)C[C@H]2[C@@H]3CCC4=CC(=O)C=C[C@]4(C)[C@@]3(F)[C@@H](O)C[C@@]21C` [Betamethasone Dipropionate] had a relative cell viability of 0.902.

`Clc1ccc(C(Cn2ccnc2)OCc2c(Cl)cccc2Cl)c(Cl)c1` (stereo not given) [Isoconazole nitrate] showed a relative cell viability of 0.937.

For the molecule `CN(C)CCOc1ccc(/C(=C(/CCCl)c2ccccc2)c2ccccc2)cc1` [Toremifene Citrate], the relative cell viability is 0.956.

In turn, `Nc1ncnc2c1ncn2[C@@H]1O[C@H](CO)[C@@H](O)[C@H]1O` [Adenosine] yielded a relative cell viability of 0.937.

`CCN1CCN(C(=O)N[C@@H](C(=O)N[C@@H]2C(=O)N3C(C(=O)O)=C(CSc4nnnn4C)CS[C@H]23)c2ccc(O)cc2)C(=O)C1=O` [Cefoperazone] yielded a relative cell viability of 1.03.
